Several values for one entry are separate records, joined by “and”; a condition that tells them apart may be missing. Identical values can stand only once. Results filed as inconclusive are left out. Activity calls are given as the source filed them. Unless noted, calls come from the whole dose curve; as a rule, active = well fitted curve in the direction sought with a large enough effect in the repeat runs; inconclusive = weak or mixed curves; inactive = no such curve, though single readings can be large; an effect the other way counts as inactive or inconclusive.
What was measured:
[1] = target: Thyrotropin receptor (Homo sapiens) (UniProt P16473); assay: qHTS assay to identify small molecule agonists of the thyroid stimulating hormone receptor (TSHR) signaling pathway (AID 1224843; calls by dose curve; note: nearly all actives have a fitted effect of over 45% in size)
Sequence of Thyrotropin receptor (Homo sapiens) (P16473 whole entry, looked up): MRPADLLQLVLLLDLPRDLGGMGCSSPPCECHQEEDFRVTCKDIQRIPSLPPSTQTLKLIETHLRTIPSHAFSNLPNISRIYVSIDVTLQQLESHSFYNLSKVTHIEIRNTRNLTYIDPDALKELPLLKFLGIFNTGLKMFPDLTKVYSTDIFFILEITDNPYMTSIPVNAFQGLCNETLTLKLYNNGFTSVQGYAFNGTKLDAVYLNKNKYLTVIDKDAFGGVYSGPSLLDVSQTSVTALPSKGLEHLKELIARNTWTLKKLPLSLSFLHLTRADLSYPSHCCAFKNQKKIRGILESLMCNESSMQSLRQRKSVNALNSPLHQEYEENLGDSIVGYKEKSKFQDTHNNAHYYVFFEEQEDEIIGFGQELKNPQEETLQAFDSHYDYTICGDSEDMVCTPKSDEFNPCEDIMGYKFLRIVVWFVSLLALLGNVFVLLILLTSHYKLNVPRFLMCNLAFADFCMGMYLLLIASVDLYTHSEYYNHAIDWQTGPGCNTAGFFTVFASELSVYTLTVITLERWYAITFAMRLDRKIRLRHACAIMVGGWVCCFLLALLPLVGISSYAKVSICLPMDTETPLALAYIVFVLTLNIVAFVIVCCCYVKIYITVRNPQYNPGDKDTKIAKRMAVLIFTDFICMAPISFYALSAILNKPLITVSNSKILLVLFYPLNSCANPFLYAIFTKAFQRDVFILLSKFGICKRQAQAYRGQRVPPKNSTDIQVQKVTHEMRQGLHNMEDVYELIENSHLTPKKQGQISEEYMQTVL
In short: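 Cell line HEK293 with TSHR; density 800/well. Exposure 30 min RT. Readout HTRF cAMP (cAMP-d2/anti-cAMP-cryptate), 1 h RT before reading.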

[2] = qHTS assay to identify small molecule agonists of the hypoxia (HIF-1) signaling pathway - cell viability counter screen (AID 1224844; calls by dose curve; note: nearly all actives have a fitted effect of over 50% in size)
In short: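 ME-180 HRE-bla cells, 2,000/well, 0.5% dialyzed FBS; 5 hr settle, 17 hr compound at 37C/5% CO2; CCF4-AM reporter read first, then CellTiter-Glo luminescence after 30 min RT.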

[3] = qHTS assay to identify small molecule agonists of H2AX (AID 1224845; active = well fitted activation curve with a large enough effect in the signal ratio in the repeat runs, not every such curve was filed as active; the % refers to the signal ratio)
In short: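 Wild-type CHO-K1 cells plated overnight, then exposed 3 hr at 37C to compounds at 15 concentrations (0.76% DMSO). Lysed, then HTRF anti-pH2AX(S139)-cryptate/anti-H2AX-d2 detection after 24 hr at room temperature; emissions 665 and 620 nm.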

[4] = qHTS assay to identify small molecule agonists of the hypoxia (HIF-1) signaling pathway (AID 1224846; active = well fitted activation curve with a large enough effect in the signal ratio in the repeat runs, not every such curve was filed as active; the % refers to the signal ratio)
In short: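 Cell line: CellSensor HRE-bla ME-180; 2,000 cells/well; 0.5% dialyzed FBS; 5 h preincubation; DMSO compound pin transfer; 17 h, 37C, 5% CO2; CCF4-AM added; bla FRET signal scored for activation.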

[5] = qHTS assay to identify small molecule agonists of H2AX - cell viability counter screen (AID 1224847; calls by dose curve; note: top concentration of the series differs between compounds; nearly all actives have a fitted effect of over 30% in size)
In short: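 CHO-K1 cells plated overnight at 37C, then exposed 3 h at 37C to compounds at 15 concentrations (0.76% DMSO final). Viability by CellTiter-Glo luminescence after 30 min at room temperature.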

[6] = qHTS RealTime-Glo MT Cell Viability Assay in HepG2 cells - 24 hour (AID 1224867); note: nearly all actives have a fitted effect of over 50% in size
In short: (§1)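 qHTS, HepG2, 600 cells/well, RealTime-Glo (NanoLuc + prosubstrate) added with cells; 5 h preincubation; DMSO compound addition; 37 C; luminescence at 0/8/16/24/32/40 h.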

[7] = qHTS RealTime-Glo MT Cell Viability Assay in HEK293 cells - 32 hour (AID 1224868); note: top concentration of the series differs between compounds; nearly all actives have a fitted effect of over 50% in size
In short: (§2)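 Assay medium contained NanoLuc luciferase plus cell-permeant prosubstrate, added with HEK293 cells at 600 cells/well. After 5 h at 37 C/5% CO2 compounds were added; plates stayed at 37 C for 40 h with serial luminescence reads.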

[8] = A CellTox Green Cytotoxicity Assay to monitor cytotoxicity in HEK293 cells - 0 hour (AID 1224869); note: nearly all actives have a fitted effect of over 50% in size
In short: (§3)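 Nonlytic real-time cytotoxicity: HEK293 + CellTox Green reagent plated, 5 h preincubation, pintool compound addition (23 nL in DMSO), 37 C for 40 h, fluorescence measured at successive time points.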

[9] = A CellTox Green Cytotoxicity Assay to monitor cytotoxicity in HEK293 cells - 40 hour (AID 1224871); note: nearly all actives have a fitted effect of over 45% in size
In short: as §3

[10] = qHTS RealTime-Glo MT Cell Viability Assay in HEK293 cells - 16 hour (AID 1224872)
In short: as §2

[11] = qHTS RealTime-Glo MT Cell Viability Assay in HepG2 cells - 8 hour (AID 1224873); note: nearly all actives have a fitted effect of over 55% in size
In short: (§4)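 HepG2 cells mixed with RealTime-Glo MT reagents (NanoLuc plus cell-permeant prosubstrate) were seeded at 600 cells/well, incubated 5 h at 37 C/5% CO2, then pinned with compounds in DMSO; nonlytic luminescence tracked viability during 40 h treatment.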

[12] = qHTS RealTime-Glo MT Cell Viability Assay in HEK293 cells - 40 hour (AID 1224874); conditions: RealTime-Glo luminescence; max response: stronger effect = lower value; note: nearly all actives have a fitted effect of over 50% in size
In short: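 Cells were seeded together with NanoLuc luciferase and a prosubstrate that viable cells reduce to a luciferase substrate. After a 5 h incubation at 37 C/5% CO2, compounds were added and luminescence was measured repeatedly during 40 h of treatment.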

[13] = A CellTox Green Cytotoxicity Assay to monitor cytotoxicity in HEK293 cells - 24 hour (AID 1224875); note: series mostly up to about 77 µM; nearly all actives have a fitted effect of over 45% in size
In short: as §3

[14] = A CellTox Green Cytotoxicity Assay to monitor cytotoxicity in HepG2 cells - 16 hour (AID 1224876); note: nearly all actives have a fitted effect of over 45% in size
In short: (§5)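 Read-out is fluorescence of a cyanine dye excluded from live cells that stains DNA of dead HepG2 cells, with signal proportional to cytotoxicity. Plates were read at 0, 8, 16, 24, 32 and 40 h after compound addition.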

[15] = qHTS RealTime-Glo MT Cell Viability Assay in HepG2 cells - 32 hour (AID 1224877); note: nearly all actives have a fitted effect of over 55% in size
In short: as §1

[16] = A CellTox Green Cytotoxicity Assay to monitor cytotoxicity in HepG2 cells - 24 hour (AID 1224878); note: nearly all actives have a fitted effect of over 45% in size
In short: as §5

[17] = A CellTox Green Cytotoxicity Assay to monitor cytotoxicity in HepG2 cells - 40 hour (AID 1224879); note: nearly all actives have a fitted effect of over 40% in size
In short: as §5

[18] = qHTS assay to identify small molecule antagonists of the estrogen related receptor (ERR) signaling pathway from Tox21 library (AID 1224848); note: nearly all actives have a fitted effect of over 50% in size
In short: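 Screening used an ERR reporter line supplied by NTP, exposed for 18 h at 37 C to library compounds delivered in DMSO. Signal was luciferase luminescence developed with ONE-Glo at room temperature for 30 min.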

[19] = qHTS assay to identify small molecule agonists of the estrogen related receptor (ERR) signaling pathway from Tox21 library (AID 1224849; calls by dose curve; note: nearly all actives have a fitted effect of over 15% in size)
In short: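 ERR cells, 6 h pre-incubation 37 C/5% CO2; cpd in DMSO pinned; 18 h 37 C; ONE-Glo added, 30 min RT; luminescence read. Agonist mode, qHTS.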

[20] = qHTS RealTime-Glo MT Cell Viability Assay in HepG2 cells - 40 hour (AID 1224870); note: nearly all actives have a fitted effect of over 50% in size
In short: as §4
% is set by controls: 0 for no effect and ±100 for the full control effect.

CCCCCCCCCCCC(=O)OC
inactive: outcome [1] | outcome [2] | outcome [3] | outcome [4] | outcome [5] | Potency [6] | Potency [7] | outcome [8] | Potency [9] | Potency [10] | Potency [11] | max response [12] -2.49% and 7.82% | Potency [13] | outcome [14] | outcome [15] | Potency [16] | Potency [17]

O=C(OCC1CCC2OC2C1)C1CCC2OC2C1 (configuration not stated)
inactive: outcome [1] | outcome [2] | outcome [3] | outcome [4] | outcome [5] | Potency [6] | Potency [7] | outcome [8] | Potency [9] | Potency [10] | Potency [11] | max response [12] 2.18% and 1.6% | Potency [13] | outcome [14] | outcome [15] | Potency [16] | Potency [17]

CC1(C)NC(=O)NC1=O
inactive: outcome [1] | outcome [2] | outcome [3] | outcome [4] | outcome [18] | outcome [19] | Potency [6] | Potency [7] | outcome [8] | outcome [20] | Potency [9] | Potency [10] | Potency [11] | max response [12] 4.62% and 21.9% | Potency [13] | outcome [14] | outcome [15] | Potency [16] | Potency [17]

CC(C)=CCl
inactive: outcome [1] | outcome [2] | outcome [3] | outcome [4] | outcome [5] | Potency [6] | Potency [7] | outcome [8] | Potency [9] | Potency [10] | Potency [11] | max response [12] 8.16% and 2.09% | Potency [13] | outcome [14] | outcome [15] | Potency [16] | Potency [17]

Cc1ccc2ncccc2c1
inactive: outcome [1] | outcome [2] | outcome [3] | outcome [4] | outcome [18] | outcome [19] | Potency [6] | Potency [7] | outcome [8] | Potency [9] | Potency [10] | Potency [11] | max response [12] 0.634% and 3.71% | Potency [13] | outcome [14] | outcome [15] | Potency [16] | Potency [17]

CNC(=O)Oc1ccc2c(c1)[C@]1(C)CCN(C)[C@@H]1N2C
inactive: outcome [1] | outcome [2] | outcome [3] | outcome [5] | Potency [6] | Potency [7] | outcome [8] | Potency [9] | Potency [10] | Potency [11] | max response [12] 4.52% and 8.75% | Potency [13] | outcome [14] | outcome [15] | Potency [16] | Potency [17]

CCO[Si](CCC#N)(OCC)OCC
inactive: outcome [2] | outcome [3] | outcome [4] | outcome [5] | Potency [6] | Potency [7] | outcome [8] | outcome [20] | Potency [9] | Potency [10] | Potency [11] | max response [12] 7.39% and 2.23% | Potency [13] | outcome [14] | outcome [15] | Potency [16] | Potency [17]

CCCCCCCCCCCCCCCC(=O)OC(C)C
inactive: outcome [2] | outcome [3] | outcome [4] | Potency [6] | Potency [7] | outcome [8] | outcome [20] | Potency [9] | Potency [10] | Potency [11] | max response [12] 4.79% and -1.72% | Potency [13] | outcome [14] | outcome [15] | Potency [16] | Potency [17]

COc1ccccc1OCC(O)CO (configuration not stated)
inactive: outcome [1] | outcome [2] | outcome [3] | outcome [5] | Potency [6] | Potency [7] | outcome [8] | Potency [9] | Potency [10] | Potency [11] | max response [12] 1.4% and 1.84% | Potency [13] | outcome [14] | outcome [15] | Potency [16] | Potency [17]

CCCCCCCO
inactive: outcome [1] | outcome [2] | outcome [3] | outcome [4] | Potency [6] | Potency [7] | outcome [8] | Potency [9] | Potency [10] | Potency [11] | max response [12] 10.9% and 3.74% | Potency [13] | outcome [14] | outcome [15] | Potency [16] | Potency [17]

CC(C)(Oc1ccc(CCNC(=O)c2ccc(Cl)cc2)cc1)C(=O)O
inactive: outcome [1] | outcome [2] | outcome [3] | outcome [5] | outcome [18] | outcome [19] | Potency [6] | Potency [7] | outcome [8] | Potency [9] | Potency [10] | Potency [11] | max response [12] 3% and 2.4% | Potency [13] | outcome [14] | outcome [15] | Potency [16] | Potency [17]

CCNc1ccccc1
inactive: outcome [1] | outcome [2] | outcome [3] | outcome [4] | Potency [6] | Potency [7] | outcome [8] | outcome [20] | Potency [9] | Potency [10] | Potency [11] | max response [12] 0.38% and 24% | Potency [13] | outcome [14] | outcome [15] | Potency [16] | Potency [17]

O=C(O)/C=C/C(=O)O
inactive: outcome [1] | outcome [2] | outcome [3] | outcome [4] | Potency [6] | Potency [7] | outcome [8] | Potency [9] | Potency [10] | Potency [11] | max response [12] -4.18% and -12.4% | Potency [13] | outcome [14] | outcome [15] | Potency [16] | Potency [17]

CCOC(=O)c1ccc(N)cc1
inactive: outcome [1] | outcome [2] | outcome [3] | outcome [5] | Potency [6] | Potency [7] | outcome [8] | outcome [20] | Potency [9] | Potency [10] | Potency [11] | max response [12] -17.4% | Potency [13] | outcome [14] | outcome [15] | Potency [16] | Potency [17]

Source: PubChem BioAssay (Tox21)
